HIF-2a block = HIF-2a inhibition. actives 0.72% (n = 360,000). inhibition, % at 18.8 µM. 786-0 RCC cells HIF-2a reporter, luciferase luminescence, overnight;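 active = inhibition of the luminescence signal of 40% or more relative to plate controls, in a single-dose primary screen at 18.75 µM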
CF NFkB block = inhibitors of cystic fibrosis induced NF-kB; AID 588850; inhibition, % at 5 µM; KKLEB NF-kB-GFP reporter, PAF-induced, GFP fluorescence overnight; actives 0.86% (n = 360,000);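 active = at least 50% inhibition at 5 µM, scaled per plate between neutral and stimulator controls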;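 note: PAF is a Pseudomonas aeruginosa culture filtrate used as stimulus; plate controls were PAF-stimulated DMSO wells for no effect and unstimulated DMSO wells for full effect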
Peg3 promoter = reduces Peg3 promoter-driven luciferase expression in HeLa; actives 1.7% (n = 360,000); AID 588405; HeLa PEG-Prom luciferase reporter, luminescence, overnight; inhibition, % at 20 µM;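 active = inhibition of at least 50% at 20 µM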
KKLEB cytotox = counter-screen for CF NF-kB inhibitors: cytotoxicity; KKLEB CF airway cells viability, ATPlite luminescence, overnight; stronger effect = lower value; cells stimulated with P. aeruginosa culture filtrate; activity change (cytotoxicity), % at 5 µM; actives 0.36% (n = 360,000);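 active = corrected activity change at or below -50% at 5 µM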
MITF TRPM1 inh = inhibitors of MITF-driven TRPM1 promoter in melanoma cells | SK-MEL-5 TRPM1 promoter luciferase, 24 h | inhibition, % at 12.5 µM | actives 0.83% (n = 330,000) | AID 488899;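 active = mean inhibition across replicates of 60% or more, whatever share of single replicates reaches that level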
Shn3 3UTR inh = inhibitors of Schnurri-3 3'UTR reporter in osteoblasts. Clone20 osteoblast Shn3 3'UTR firefly luciferase, 24 h. AID 588674. actives 0.52% (n = 360,000). inhibition, % at 12.5 µM;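 active = mean inhibition of at least 75% with every replicate also reaching 75%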;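 note: 0% = median of neutral control wells and 100% = pilot-screen positive control compound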
Active calls of the source: *; ? = inconclusive; . = no result shown. A selection: hits, their analogues and other compounds. The true share with any hit is near 2.7%.

SMILES	HIF-2a block	CF NFkB block	Peg3 promoter	KKLEB cytotox	MITF TRPM1 inh	Shn3 3UTR inh
COc1cc(/C=C2\CCC(C)C3=C(c4cc(OC)c(OC)c(OC)c4)C(C#N)=C(N)OC32)cc(OC)c1OC (stereo unspecified)	13	-38	33	-14	26	5
CCOC(=O)N1CCC(N2C(=O)c3ccccc3C2Nc2ccc3c(c2)OCCO3)CC1 (stereo unspecified)	23	13	14	12	71*	13
Cc1ccccc1Nc1nc(N)nc(COC(=O)c2ccccc2)n1	-142	10	-252	-5	-78	-76
COc1ccc(C2=Nn3c(nnc3-c3ccccc3Cl)SC2)cc1OCC1CC1	24	40	37	-24	36	54
CCCCCc1c(C)c(C#N)c2nc3ccccc3n2c1-n1ccnc1C	21	14	9	-24	8	-5
COc1ccc2cc(C)c3nnc(SCC(=O)Nc4nc(-c5ccc(F)cc5)cs4)n3c2c1	-7	22	66*	-42	38	33
Oc1ccc(C[C@@H](CN2CCC[C@@H]2CN2C(=S)NC[C@@H]2Cc2ccccc2)N2C[C@H](Cc3ccccc3)N(CCc3ccccc3)C2=S)cc1	-8	4	-17	-17	.	4
COc1ccc(C2Nc3ccc4ccccc4c3-c3c2c(=O)oc2ccccc32)cc1 (stereo unspecified)	-14	18	57*	-20	6	57
Cc1ccc2nc(N(CCCN(C)C)C(=O)CCc3ccccc3)sc2c1	-15	0	53*	-6	-6	-19
c1ccc(Cn2c(Cn3c(-c4cnccn4)nc4ccccc43)nc3ccccc32)cc1	-5	.	.	.	.	.
Cc1ccc(-c2csc3nc4c5ccccc5c(NCCCN(C)C)nn4c(=O)c23)cc1	-8	11	109*	-60*	85*	25
N#CCSc1nc2cc(C(=O)N3CCC(C(N)=O)CC3)ccc2c2nc3ccccc3n12	-6	68*	11	-26	17	9
O=[N+]([O-])c1cc([N+](=O)[O-])c2c(=Nc3ccccc3)n(-c3ccccc3)n(O)c2c1	-14	-47	10	-4	61*	-7
CC[C@@H](C)[C@H](NC(=O)OC(C)(C)C)c1nnc(S(=O)(=O)Cc2cc(C)ccc2C)o1	-67	72*	105*	-19	54	?
Cc1oc(-c2ccc(Cl)cc2)nc1CN1CCC(C(=O)N2CCN(Cc3ccccc3)CC2)CC1	1	26	4	-27	14	57
COc1cc(C(CCN2CCCCC2)c2c(OC)cc(OC)c3c(-c4ccccc4)cc(=O)oc23)cc(OC)c1OC (stereo unspecified)	7	16	78*	-3	85*	7
CCN1CCN(/C=N/c2nc3c(s2)CCCC3)CC1	20	-1	55*	4	?	45
Cc1cc(Nc2nc3ccccc3nc2Cl)n(-c2ccc([N+](=O)[O-])cc2)n1	27	41	53*	-19	11	2
Cc1cc(C)c2c(=N)c3ccccc3n(CCCCCCCCn3c4ccccc4c(=N)c4c(C)cc(C)nc43)c2n1	0	-82	105*	8	55	84
Cc1ccc(Cl)cc1NS(=O)(=O)c1ccccc1	4	10	-1	6	11	-28
O=C(NCCCN1CCOCC1)c1ccccc1N1C(=O)[C@@H]2Cc3c([nH]c4ccccc34)C(c3ccccc3)N2C1=O (stereo partly specified)	32	-28	-13	7	.	70
O=C(CCN1C(=O)/C(=C\c2ccccc2F)SC1=S)Nc1ccc(C(=O)O)c(O)c1	-6	-31	4	1	-3	4
Nc1c(N(CCC2=CCCCC2)C(=O)COc2ccc(F)cc2)c(=O)[nH]c(=O)n1Cc1ccccc1	0	11	97*	-8	92*	53
CC1(C)CC(=O)C2=C(C1)Oc1nc3ccccc3cc1C2C(C#N)C#N (stereo unspecified)	7	64*	58*	-5	80*	-16
Nn1c(SCC(=O)N2CCCC2)nnc1-c1cccs1	-30	0	-26	-2	.	-39
SMILES	HIF-2a block	CF NFkB block	Peg3 promoter	KKLEB cytotox	MITF TRPM1 inh	Shn3 3UTR inh
COc1ccc(/C=C\C(=O)O[C@@H]2C(O)C(O[C@@H]3OC(C)[C@H](O[C@@H]4OCC(O[C@H]5O[C@H](CO)[C@@H](O)C(O)C5O)C(O)C4O)C(O)C3O)[C@H](OC(=O)[C@]34CCC(C)(C)C[C@@H]3C3=CCC5[C@@]6(C)CC(O)C(O[C@@H]7OC(CO)C(O)[C@H](O)[C@H]7O)[C@@](C)(C(=O)O)C6CC[C@@]5(C)[C@]3(CO)CC4)O[C@H]2C)cc1 (stereo partly specified)	34	-58	51*	8	68*	-1
O=C1NC[C@H](CCCCN2C[C@H](Cc3ccc(O)cc3)N(CCc3ccc(O)cc3)C(=O)C2=O)N(CCc2ccc(O)cc2)C1=O	1	.	.	.	.	.
CN(c1cccnc1)c1ncnc2[nH]ncc12	9	18	-9	0	-6	6
O=C(Nc1ccncc1)c1ccc2c(c1)S(=O)(=O)c1ccccc1C2=O	-18	5	19	1	10	58
COc1ccccc1-c1sc2ccccc2c1-c1ccc(OCCN2CCCCC2)cc1	7	21	91*	-5	2	55
CC(C)CNc1ncnc2c1ncn2[C@H]1CN(CCc2ccccc2)C[C@@H](CO)O1	-7	-10	4	10	.	3
CCn1c(SCC(=O)c2cc(OC)ccc2OC)nnc1-c1ccncc1	0	5	70*	-5	4	4
CC(C)c1ccc(CC(=O)N2CCC2(C)C(=O)NS(=O)(=O)c2cccc(OC(F)F)c2)cc1 (stereo unspecified)	4	6	10	2	.	-12
N#CC(c1ccc(N)cc1)C(CC(=O)c1ccccc1)c1ccccc1 (stereo unspecified)	-69	-2	-58	6	.	-10
CCCNC(=O)C1(C)CCN(C(=O)COCc2ccccc2)C1 (stereo unspecified)	-3	0	-5	-9	.	-5
O=C(C#Cc1cccc([N+](=O)[O-])c1)c1ccccc1	26	97*	107*	-64*	82*	93*
COc1ccc(-c2oc3c(c2C#CC(C)(C)O)C(OC)CCC3)cc1 (stereo unspecified)	-2	.	.	.	.	.
CCN1CCN(c2cc(C(C)(C)C)nc3c(-c4ccccc4)c(C)nn23)CC1	-8	-7	51*	-1	-18	-10
CCN(CC)c1ccc(/C=C2/SC(=O)N(C(C)C)C2=O)o1	24	15	-23	-14	9	96*
Oc1ccc(CCNc2c3ccccc3nc3ccccc23)cc1O	54*	-80	109*	-26	72*	-21
CCOc1cc(/C=N\NC(=O)c2ccc(NC(=O)C(C)(C)C)cc2)ccc1OC(=O)c1ccc(C)cc1	10	26	27	-18	17	15
CN(CC(O)COc1ccc(OCC(O)CN(C)C2CCCCC2)cc1)C1CCCCC1 (stereo unspecified)	19	26	83*	-15	-12	5
COc1ccc2sc(-c3ccccc3OC)c(-c3ccc(OCCN(C)C)cc3)c2c1	-19	14	89*	-28	28	20

High-throughput results from PubChem.
